Assay outcomes from PubChem.
Shiga inhibitor: blocks Shiga toxin action in Vero cells; 290,000 tested, 9.2% active; Vero cells, Shiga toxin protein synthesis inhibition reporter; inhibition, % at 38.7 µM; in the data active = inhibition mostly above about 28%, no sharp cut-off; inactive = mostly below about 43%
CHX counter: affects cycloheximide protein synthesis inhibition readout, counter-screen. max response, %. AID 2314. 300,000 tested, 12% active. cell reporter, cycloheximide protein synthesis inhibition counterscreen; in the data active = max response mostly above about 13%, no sharp cut-off; inactive = mostly below about 14%; note: read at 38.3 µM for the half of the compounds with a filed dose
Pf growth 96h: inhibits malaria parasite growth, 96 h | P. falciparum luciferase reporter growth, 96 h | Potency, µM (top dose mostly 28.7 µM), hits mostly inhibitors | 320,000 tested, 6.9% active | AID 504834
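Two-generation exposure (96 h) targets delayed-death phenotype. Reporter parasites carrying integrated firefly luciferase, in red cells at 2% hematocrit and 0.05% parasitemia final, kept at 37 C, 5% CO2; luminescence loss indicates inhibition.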
Pf growth 48h: P. falciparum growth inhibition at 48 hours (one generation) | P. falciparum luciferase growth in erythrocytes, 48 h | 310,000 tested, 5.9% active | Potency, µM (top dose mostly 28.7 µM), most hits filed as inhibitors
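Here the parasites carry a stable luciferase gene and grow inside erythrocytes in Albumax-based RPMI medium with compound for one erythrocytic cycle. Activity is scored as loss of luminescent signal.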
LmPK inh: blocks Leishmania mexicana pyruvate kinase activity | Q27686 | purified LmPK, Kinase-Glo ATP luminescence, 1 h | Potency, µM (titrated, usually from 57.5 µM), most hits filed as inhibitors | 290,000 tested, 0.37% active
Target sequence (Q27686 whole entry, looked up): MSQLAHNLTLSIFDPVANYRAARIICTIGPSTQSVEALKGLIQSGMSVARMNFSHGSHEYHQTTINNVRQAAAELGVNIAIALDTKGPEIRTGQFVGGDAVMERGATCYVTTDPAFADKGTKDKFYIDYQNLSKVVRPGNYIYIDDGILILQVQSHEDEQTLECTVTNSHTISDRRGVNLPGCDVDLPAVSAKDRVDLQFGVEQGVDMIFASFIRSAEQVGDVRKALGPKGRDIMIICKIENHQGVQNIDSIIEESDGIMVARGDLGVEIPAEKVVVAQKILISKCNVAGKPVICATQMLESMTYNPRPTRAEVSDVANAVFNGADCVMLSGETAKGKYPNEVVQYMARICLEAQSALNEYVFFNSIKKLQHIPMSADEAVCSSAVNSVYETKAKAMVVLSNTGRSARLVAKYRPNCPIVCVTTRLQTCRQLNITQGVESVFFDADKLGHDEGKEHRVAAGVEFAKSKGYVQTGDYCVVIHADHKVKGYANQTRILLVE
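0.1 nM LmPK, 0.5 mM PEP, 0.1 mM ADP; 50 mM imidazole pH 7.2, 7 mM MgCl2, 50 mM KCl; 1 h RT. Kinase-Glo luminescence readout, normalized to no-enzyme (full inhibition) and uninhibited wells.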
Of the large screens only hits and unclear results are named; the others gave an inactive call; ! = not active in a repeat. Shown are actives, neighbours in structure and some others; about 22% of the full set was active somewhere. Unless noted, calls come from the whole dose curve; as a rule, active = well fitted inhibition curve with a large enough effect; inconclusive = small, poorly fitted or top-dose-only effect, or another doubt; inactive = no such curve, though single readings can be large or run the other way.

O=C(Nc1cccc(-c2nc3ccccc3s2)c1)c1cc(-n2cnnc2)ccc1Cl	CHX counter 29.5
CCOC(=O)C1(CC)NC(c2ccco2)C2C(=O)N(CC)C(=O)C21 (configuration not stated)	none
O=C(O)c1ccc(CSc2nnc(Cc3ccccc3)o2)cc1	none (no result: Pf growth 48h)
CN1CCN(Cc2nc3ccccc3c(=O)n2Cc2nc(-c3cccc([N+](=O)[O-])c3)cs2)CC1	Pf growth 96h 2.33µM, Pf growth 48h inconclusive
O=C(Cl)CCCCCCCC(=O)Cl	none (no result: Pf growth 96h, Pf growth 48h, LmPK inh)
CCCc1cc(C(=O)OC)c(NC(=O)c2cc(C)on2)s1	Pf growth 96h inconclusive
CCC1=Nc2cc(C(=O)N3CCC4(CC3)OCCO4)ccc2Sc2ccccc21	Pf growth 48h inconclusive
COCCn1c(SCC(=O)NC(=O)Cc2ccccc2)nc2ccccc2c1=O	none (no result: Shiga inhibitor, CHX counter, LmPK inh)
C#CCOCCOCCOCCNc1nc(N2CCN(C(=O)C([C@@H](C)CC)n3cc(C(N)CO)nn3)CC2)nc(N2CCN(C(=O)[C@H](CCC(=O)O)n3cc(C(N)[C@H](C)CC)nn3)CC2)n1 (some centres not stated)	none
Cc1ccc(Sc2cncc3sc(C(N)=O)cc23)cc1	none (no result: Pf growth 96h, Pf growth 48h, LmPK inh)
O=C(N/N=C/c1ccccn1)c1cccc(NC(=O)c2ccccc2Cl)c1	Shiga inhibitor 34, CHX counter 11, Pf growth 48h inconclusive
Cc1ccc(-c2csc(NC(=O)CSc3nc(C)cc(=O)[nH]3)n2)cc1	CHX counter 31, Pf growth 96h inconclusive (no result: Pf growth 48h)
CC(OC(=O)CN1C(=O)c2ccccc2C1=O)C(=O)NC1CCCCC1C (configuration not stated)	none (no result: Shiga inhibitor, CHX counter, LmPK inh)
COCCCNC(=O)c1sc2ncnc(N3CCc4ccccc4C3)c2c1C	CHX counter 11.6, Pf growth 96h 6.57µM, Pf growth 48h inconclusive
FC(F)(F)c1ccccc1N1CC1c1ccncc1 (configuration not stated)	none (no result: Pf growth 48h)
COc1cc(NC(=O)COC(=O)c2ccc3ccccc3n2)cc(OC)c1	none (no result: Shiga inhibitor, CHX counter, LmPK inh)
O=C1CC(Cc2ccccc2)C(=O)N1c1ncccn1 (configuration not stated)	Shiga inhibitor 103.2, CHX counter 53.0, Pf growth 96h inconclusive
COc1ccc(NS(=O)(=O)c2cccc(NC(=O)C34CCC(CC3)C4)c2)cc1	Pf growth 96h inconclusive
Cc1cccc(-c2cc3c(N=O)c4ccccc4c-3n[nH]2)c1	Shiga inhibitor 104, CHX counter 46
O=c1c(Oc2ccccc2Br)c(C(F)(F)F)oc2c(CN3CCCC3)c(O)ccc12	Pf growth 96h 2.1µM, Pf growth 48h 10µM
O=C(Nc1cccc(S(=O)(=O)c2cccc(NC(=O)c3ccco3)c2)c1)c1ccco1	Shiga inhibitor 28.1, CHX counter 19.7, Pf growth 96h 11.7µM, Pf growth 48h 13.1µM
COc1cccc(-c2cc(=O)[nH][nH]2)c1	CHX counter 22
COc1ccc(Cl)cc1C(=O)NCC(c1ccco1)N1CCCC1 (configuration not stated)	Pf growth 96h 4.15µM, Pf growth 48h inconclusive
Cc1sc(NC(=O)c2cccs2)c(C(N)=O)c1C	CHX counter 40.4
Cc1ccc(NS(=O)(=O)c2ccc3c(c2)NC(=O)CO3)cc1C	Pf growth 96h 9.3µM
CCN(CC)CCn1c(=S)[nH]c2cc3c(cc2c1=O)OCO3	Pf growth 96h 10µM
COc1ccccc1-c1nnc(SC(C)C(=O)N2CCOCC2)o1 (configuration not stated)	none (no result: Shiga inhibitor, CHX counter, LmPK inh)
O=C(NCc1ccccc1)C1CC(=O)N(C2CCCCC2)C1 (configuration not stated)	none
C=CCNC(=O)Nc1ccc(OCC)cc1	CHX counter 12.0 (no result: Pf growth 96h)
Cc1ccc(OCC(O)CNC(=O)c2ccccc2C(=O)O)cc1 (configuration not stated)	CHX counter 18.1
CN(C)C(=O)c1ccc(NC(=O)c2cccc(S(=O)(=O)N3CCCCCC3)c2)cc1	Pf growth 96h 5.22µM, Pf growth 48h inconclusive (no result: Shiga inhibitor, CHX counter, LmPK inh)
COC/C=C/C1=CC2=CC(=O)C(C)(OC(=O)c3cnc4ccccc4n3)C(=O)C2=CN1C1CCCC1 (configuration not stated)	none (no result: Shiga inhibitor, CHX counter, Pf growth 96h, Pf growth 48h)
Cn1c(=O)c2c(SCC(=O)N3CCCC3)nc(CC(C)(C)C)nc2n(C)c1=O	Pf growth 96h 13µM
O=C(CSc1nnc(-c2ccc(O)cc2)o1)Nc1ccc2c(c1)OCCO2	Shiga inhibitor 39.0, CHX counter 24.8
COc1nc(-c2ccc(Cl)cc2)nnc1C	CHX counter 14.9
O=C(CSc1nnc(COc2ccc(F)cc2)o1)N1c2ccccc2CCc2ccccc21	Pf growth 96h inconclusive, Pf growth 48h 4.1µM
NC(=O)[C@H]1CC2(CC(c3cccc(NC(=O)[C@H]4CCC(=O)N4)c3)=NO2)CN1C(=O)CC(c1ccccc1)c1ccccc1 (some centres not stated)	Pf growth 96h inconclusive
O=C(NNC(=O)c1cc2cc3ccccc3nc2s1)c1cccc(C(F)(F)F)c1	none
Cc1cc(C)c2cc(CN(Cc3nnnn3C3CCCCC3)CC3CCCO3)c(=O)[nH]c2c1 (configuration not stated)	Pf growth 48h 13µM
CC(=O)N1CCc2cc(S(=O)(=O)NCCC(=O)NCCc3ccccc3)ccc21	none
NNC(=O)c1cnn(Cc2ccccc2)c1N	none
Cc1ccsc1/C=N/NC(=O)c1cccs1	Shiga inhibitor 77, CHX counter 33
Oc1cccc2ccc(/C=C/c3cccs3)nc12	Shiga inhibitor 68, CHX counter 36, LmPK inh 22µM (no result: Pf growth 48h)
CC(C)c1ccc(OCC(=O)NNC(=O)c2cnccn2)cc1	Pf growth 96h 10µM, Pf growth 48h inconclusive
COc1cccc(NC(=O)CN(C)C(=O)c2c(C)noc2C)c1	none (no result: Shiga inhibitor, CHX counter, LmPK inh)
CCN(CCn1cccn1)C(=O)CCc1nnc(C2(c3ccc(Cl)cc3)CCC2)o1	Shiga inhibitor 92, CHX counter 41
CC(=O)Nc1ccc(S(=O)(=O)N2CCC(N3CCCCCC3)CC2)cc1	none
CC1CCN(C(=O)CS(=O)(=O)Cc2ccccc2)CC1	Shiga inhibitor 77, CHX counter 35
CC(=O)Nc1ccc(CN2CCN(CC=C(C)C)C(CCO)C2)cc1 (configuration not stated)	Pf growth 96h inconclusive
CCOC(=O)N1CCC(NC(=O)c2cc(COc3c(C)cccc3C)on2)CC1	CHX counter 14.0, Pf growth 48h inconclusive
CN(C)S(=O)(=O)Oc1ccsc1C(=O)Nc1ccccc1Cl	Pf growth 48h inconclusive
CC(=O)c1sc(N/N=C/c2cccc(O)c2)nc1C	Shiga inhibitor 49.8, CHX counter 39.6
C/C(CC(=O)Nc1ccccc1F)=N\NC(=O)Cc1ccc(Cl)cc1	none
O=C(CN1CCN(C(=O)CNC(=O)c2ccc3c(c2)OCO3)CC1)Nc1cccc(F)c1	none (no result: Shiga inhibitor, CHX counter, LmPK inh)
NC(=O)C1CCN(C(=O)CSCc2ccccc2Cl)CC1	none
CC(=O)NC1=NN(C(C)=O)C(C)(c2cccnc2)S1 (configuration not stated)	none
O=C(NCCC1=CCCCC1)C1CCCN(S(=O)(=O)c2cnc[nH]2)C1 (configuration not stated)	Pf growth 96h 12µM (no result: Pf growth 48h)
